High-throughput results deposited in PubChem by The Scripps Research Institute Molecular Screening Center.
SRC2 TRFRET art – TR-FRET signal artefacts, primary screen, artefact control for PPARgamma SRC-2 agonist project, biochemical; TR-FRET ratio at 8 µM; TR-FRET artefact counter-screen; active compounds read high; 0.4% of 200,000 active
SRC3 TRFRET art – TR-FRET detection interference compounds, artefact control for PPARgamma SRC-3 recruitment agonists, biochemical, TR-FRET ratio | TR-FRET artefact counter-screen, PPARgamma/SRC-3 format; active compounds read high | TR-FRET ratio at 8 µM | 0.39% of 99,000 active
PPARg SRC2 recr – agonists of PPARg-SRC-2 recruitment, primary screen, biochemical, HTS; PPARgamma LBD-SRC-2 recruitment; 0.34% of 200,000 active; activation, % at 8 µM; in the data active = activation above about 22%
Target sequence (P37231 whole entry, looked up, the tested form may be a part): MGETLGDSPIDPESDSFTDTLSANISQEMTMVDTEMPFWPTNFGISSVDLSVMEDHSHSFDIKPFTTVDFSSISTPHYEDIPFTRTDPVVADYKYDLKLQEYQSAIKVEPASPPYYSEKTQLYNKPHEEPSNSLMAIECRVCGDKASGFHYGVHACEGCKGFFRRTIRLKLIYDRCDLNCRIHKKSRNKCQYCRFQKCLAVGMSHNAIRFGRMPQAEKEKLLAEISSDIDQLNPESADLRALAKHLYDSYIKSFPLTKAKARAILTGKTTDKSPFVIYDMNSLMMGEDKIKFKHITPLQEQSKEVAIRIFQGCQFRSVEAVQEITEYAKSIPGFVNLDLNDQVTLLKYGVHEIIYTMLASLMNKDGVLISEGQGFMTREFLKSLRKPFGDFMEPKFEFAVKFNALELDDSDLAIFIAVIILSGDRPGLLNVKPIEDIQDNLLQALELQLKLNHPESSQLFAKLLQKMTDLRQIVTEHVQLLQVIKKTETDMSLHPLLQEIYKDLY
PPARg SRC-3 ag – PPARgamma agonists recruiting SRC-3 coactivator, primary screen, biochemical; biochemical PPARgamma/SRC-3 coactivator recruitment assay; activation, % at 8 µM; 0.26% of 200,000 active; in the data active = activation above about 23%
PPARg SRC1 recr – PPARgamma agonists recruiting SRC-1 coactivator, primary screen, biochemical; activation, % at 8 µM; PPARgamma-SRC-1 coactivator recruitment biochemical assay; 0.41% of 200,000 active; Peroxisome proliferator-activated receptor gamma (Homo sapiens), P37231; in the data active = activation above about 19%
SRC1 TRFRET art – TR-FRET detection interference compounds, primary screen, artefact control for PPARgamma SRC-1 recruitment agonists, biochemical, TR-FRET emission ratio | TR-FRET detection artefact counter-screen; active compounds read high | TR-FRET ratio at 8 µM | 0.34% of 99,000 active; in the data active = TR-FRET ratio above about 2300
Large screens that a line does not name were inactive. Sampled rows, rich in hits. Any-hit rate of the full collection: about 0.9%. Cut-off read from the data, not from the text of the source, unless noted: active = TR-FRET ratio above about 2000; inactive = the rest.

O=Nc1c(O)[nH]c2ccc(F)cc12	none
O=C(NCCCCCCNC(=O)c1ccc(Br)s1)c1ccc(Br)s1	SRC2 TRFRET art 2455 (no result: SRC3 TRFRET art, SRC1 TRFRET art)
CCOC(=O)C1CCN(CCC(=O)Nc2ccc(C)c(C)c2)CC1	PPARg SRC1 recr 21.6
O=C(Nc1ccc2oc(-c3ccncc3)nc2c1)c1ccc(F)cc1	none
O=C(Nc1cccc(Cl)c1)c1ccc(F)c(S(=O)(=O)NCc2ccc3c(c2)OCO3)c1	none
CC1CCc2c(sc3nc(SCC(=O)NCc4ccco4)nc(N)c23)C1 (stereo not drawn)	PPARg SRC1 recr 21 (no result: SRC3 TRFRET art, SRC1 TRFRET art)
O=S(=O)(/C=C/c1ccccc1)N1CCN(c2nc(-c3cccnc3)nc3ccccc23)CC1	SRC3 TRFRET art 2270, SRC1 TRFRET art 2657
O=C(c1ccco1)N1N=C(c2ccc(Cl)cc2)CC1(O)C(F)(F)F (stereo not drawn)	none
Cc1cccc(N2CCN(C(=S)c3ccc(-c4ccccc4[N+](=O)[O-])o3)CC2)c1	none
CCOC(=O)C1=C(C)Nc2ccccc2N=C1NC(=O)C(c1ccccc1)c1ccccc1	SRC3 TRFRET art 2077
Cc1ccc(SCc2cc(=O)n(C)[nH]2)cc1	none
CCOc1ccc(NC(=S)Nc2ccc3nsnc3c2)cc1	SRC1 TRFRET art 2443
CCn1c(SCC(=O)N2c3ccccc3Sc3ccc(Cl)cc32)nc2c1c(=O)n(C)c(=O)n2C	none (no result: SRC3 TRFRET art, SRC1 TRFRET art)
O=C(Nc1cccc2ccccc12)c1cn(-c2ccccc2)nc1-c1cccs1	SRC2 TRFRET art 2231 (no result: SRC3 TRFRET art, SRC1 TRFRET art)
Cc1cc(OCC(=O)Nc2ccc3oc(-c4ccncc4)nc3c2)ccc1Cl	PPARg SRC1 recr 42 (no result: SRC3 TRFRET art, SRC1 TRFRET art)
S=c1[nH]nc(Cc2ccccc2)n1-c1cccc2ccccc12	none
Cc1cccc(NC(=O)c2cc(-c3ccc(C)s3)nc3ccccc23)n1	SRC2 TRFRET art 2007, SRC3 TRFRET art 2191
N/C(=N\OC(=O)COc1ccc2ccccc2c1Br)c1ccccn1	SRC2 TRFRET art 1993, SRC1 TRFRET art 2360
CSc1nsc(/C=C/Nc2ccc(C(=O)O)cc2)c1C#N	SRC2 TRFRET art 2141, SRC3 TRFRET art 2133, SRC1 TRFRET art 2461
COc1ccccc1-c1cc(N)n[nH]1	none (no result: SRC3 TRFRET art, SRC1 TRFRET art)
COc1ccccc1N(CC(=O)NCC1CCCO1)C(=O)CCC(=O)Nc1nccs1 (stereo not drawn)	PPARg SRC2 recr 25 (no result: SRC3 TRFRET art, SRC1 TRFRET art)
COc1ccc(-n2c(C)cc(C(=O)CSc3nnc(-c4ccoc4C)n3C)c2C)cc1	none (no result: SRC3 TRFRET art, SRC1 TRFRET art)
O=C(N=Nc1c(O)[nH]c2ccccc12)c1ccc2c(c1)OCO2	none
O=C(c1cn(-c2ccccc2)nc1-c1cccs1)N1CCN(c2ccc(F)cc2)CC1	SRC2 TRFRET art 2165 (no result: SRC3 TRFRET art, SRC1 TRFRET art)
CN1/C(=C\C(=O)COC(=O)CNC(=O)c2ccc3ccccc3c2)C(C)(C)c2ccccc21	SRC2 TRFRET art 2236, SRC3 TRFRET art 3346, SRC1 TRFRET art 3406
O=C(Cc1nc2ccccc2[nH]c1=O)c1ccccc1	PPARg SRC1 recr 22
Cc1ccsc1/C=N/Nc1nc(=O)[nH]nc1C	none
O=C(c1cc2sccc2n1Cc1ccc(F)cc1)N1CCN(c2nc3ccccc3s2)CC1	SRC2 TRFRET art 2655 (no result: SRC3 TRFRET art, SRC1 TRFRET art)
O=C(O)CC/C(=N/Nc1ncc(C(F)(F)F)cc1Cl)C(=O)O	none
COC(=O)c1[nH]c2cc(OC)c(OC)cc2c1NC(=O)Oc1ccccc1	PPARg SRC-3 ag 28 (no result: SRC3 TRFRET art, SRC1 TRFRET art)
COCCNc1nc(-c2ccc(OC)cc2)c(-c2ccc(OC)cc2)s1	none
COc1ccc(OC)c(NC(=O)CSc2nnc(-c3cccnc3)s2)c1	none
Brc1ccc2nc(-c3c[nH]c4ccccc34)cn2c1	SRC2 TRFRET art 1999
Cc1ccc(-n2cc(CN(C)Cc3ncc[nH]3)c(-c3cccc(C)c3)n2)cc1	none
COCCNC(=O)C(c1ccccc1F)N(C(=O)C(=O)NC1CCCC1)C1CCCCC1 (stereo not drawn)	none
O=C1NC2(CCCCC2)C(=O)N1Cc1cccc(C(F)(F)F)c1	none
CC(C)NC(=O)CSc1nnc(-c2ccc(F)cc2)c2ccccc12	none
O=C(CSc1nnc(-c2cccs2)n1-c1ccccc1)N1CCc2ccccc21	PPARg SRC1 recr 30.1 (no result: SRC3 TRFRET art, SRC1 TRFRET art)
O=C(N/N=C/c1cnc(N2CCCCC2)s1)c1ccc(Cl)cc1	PPARg SRC1 recr 21.1
O=C(NC(=S)NCC1CCCO1)c1cccc([N+](=O)[O-])c1 (stereo not drawn)	none
COc1cccc(CN(C(=O)Cn2nnc(-c3ccccc3F)n2)C(C(=O)NC(C)(C)C)c2ccncc2)c1 (stereo not drawn)	none
CCOc1ccc(C(=O)Nc2cccc([N+](=O)[O-])c2)cc1Br	none
FC(F)(Cl)c1nnc2ccc(Cl)nn12	none
COc1ccc(C2C(C(C)=O)=C(O)C(=O)N2c2nc3ccccc3s2)cc1OC (stereo not drawn)	SRC3 TRFRET art 2067
Cc1ccc(-c2csc3ncnc(SCC(=O)NCc4ccc5c(c4)OCO5)c23)cc1	SRC2 TRFRET art 2614 (no result: SRC3 TRFRET art, SRC1 TRFRET art)
O=C(CSc1cn(Cc2ccccc2)c2ccccc12)Nc1nccs1	SRC2 TRFRET art 3013 (no result: SRC3 TRFRET art, SRC1 TRFRET art)
CCc1ccccc1NC(=S)N(CCN1CCOCC1)C1CCN(C(C)=O)CC1	none
COc1ccc(/C=N/NC(=O)c2snnc2C)c(OC)c1OC	none
CN1CCN(C(=O)CCCOc2cc(=O)n(C)c3ccccc23)CC1	none (no result: SRC3 TRFRET art, SRC1 TRFRET art)
COc1ccc(C(=O)Nc2scc(-c3ccc(Cl)cc3Cl)c2C(N)=O)cc1	SRC2 TRFRET art 1986 (no result: SRC3 TRFRET art, SRC1 TRFRET art)
CSc1nsc(/C=C/Nc2ccc(F)cc2F)c1C#N	none
O=C(CSc1nnc(C2CC2)n1Cc1ccco1)NCC(F)(F)F	SRC1 TRFRET art 2315
O=C(N/N=C/c1ccc(O)cc1)c1csc2ccccc12	PPARg SRC1 recr 45.8 (no result: SRC3 TRFRET art, SRC1 TRFRET art)
COc1ccc(-c2csc(N(CCCN(C)C)C(=O)c3cccs3)n2)cc1	none
COC(=O)c1sc2nc(CN3CCN(c4cccc(C(F)(F)F)c4)CC3)[nH]c(=O)c2c1C	none
CC(=O)c1ccc(NC(=O)COC(=O)c2ccccc2Sc2ccccc2C#N)cc1	SRC3 TRFRET art 2465
Cc1cc(C)c2cc(C#N)c(N3CCCN(S(=O)(=O)c4ccccc4)CC3)nc2c1	none (no result: SRC3 TRFRET art, SRC1 TRFRET art)
Cc1nn(Cc2c(F)cccc2Cl)c(C)c1[N+](=O)[O-]	PPARg SRC1 recr 21
COc1ccccc1Cn1c(=O)c2ccccc2n2c(SCc3csc(C)n3)nnc12	none
COc1ccccc1/C=N/NC(=O)c1ccc(Br)cc1	SRC1 TRFRET art 2364
COc1ccccc1C(=O)Nc1nnc(-c2ccco2)s1	none (no result: SRC3 TRFRET art, SRC1 TRFRET art)
Fc1ccc(-c2n[nH]c(=S)n2-c2ccc3c(c2)OCCO3)cc1	SRC2 TRFRET art 1992, SRC3 TRFRET art 2239, SRC1 TRFRET art 2494
COc1ccc(-c2csc(N(Cc3ccccc3)C(=O)COc3ccc(Cl)cc3)n2)cc1	none (no result: SRC3 TRFRET art, SRC1 TRFRET art)
